Rows were chosen to be rich in hits. Some 1.4% of all compounds tested hit in one or more screens of this group.
PV pol inh: inhibitors of poliovirus RNA polymerase binding and polymerization; P03300; poliovirus polymerase elongation, fluorescence polarization; active compounds read low; % elongation, % (compound at 16.7 µg/mL); 150,000 compounds, 0.66% hits; in the data active means % elongation below about 90%
Target sequence (P03300 1749-2209 limits assumed): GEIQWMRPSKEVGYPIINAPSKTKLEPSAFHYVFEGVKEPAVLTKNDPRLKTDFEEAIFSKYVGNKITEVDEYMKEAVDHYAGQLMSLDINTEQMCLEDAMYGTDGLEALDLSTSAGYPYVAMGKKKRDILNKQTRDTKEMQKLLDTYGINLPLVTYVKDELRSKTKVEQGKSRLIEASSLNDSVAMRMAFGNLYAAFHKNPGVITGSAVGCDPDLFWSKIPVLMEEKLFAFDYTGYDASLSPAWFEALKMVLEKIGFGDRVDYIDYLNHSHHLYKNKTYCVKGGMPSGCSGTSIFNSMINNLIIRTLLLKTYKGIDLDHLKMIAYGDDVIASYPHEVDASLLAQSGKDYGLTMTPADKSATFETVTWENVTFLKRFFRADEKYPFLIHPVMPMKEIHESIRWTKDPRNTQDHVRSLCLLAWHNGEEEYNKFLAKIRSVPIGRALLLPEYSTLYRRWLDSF
Mtb MenB inh: Mtb MenB enzyme inhibition | 100,000 compounds, 0.43% hits | MenB enzyme assay, absorbance read-out | inhibition, % (no concentration beside the values); in the data active means inhibition above about 21%, passing the limit was not always enough
Mtb MbtI inh: inhibitors of Mycobacterium tuberculosis siderophore enzyme MbtI; 100,000 compounds, 0.89% hits; AID 493033; P9WFX0; inhibition, % (no concentration beside the values); purified MbtI enzyme, fluorescence intensity read-out; in the data active means inhibition mostly above about 56%, no sharp cut-off; inactive means mostly below about 77%
Each line names hits and unclear results; the compound was inactive in the other large screens.

Cc1c(C(=O)Oc2ccccc2F)oc2ccccc12	none
CN(C)S(=O)(=O)c1ccc2oc(=S)[nH]c2c1	PV pol inh 88
O=C(CCc1nc2ccccc2s1)N1CCN(Cc2ccccc2)CC1	none
COc1ccc(Cc2nn3c(Cc4ccccc4)nnc3s2)cc1	Mtb MbtI inh 93.1
O=C(C1CCCN(S(=O)(=O)c2cccc3nonc23)C1)N1CCc2ccccc2C1 (centres undefined)	none
CCc1cc2c(=O)c(-c3nc4ccccc4[nH]3)c(CCC(=O)O)oc2cc1O	none
O=C1C(=Cc2ccccc2)C(=O)c2ccccc21	Mtb MbtI inh 94.7
O=C(O)CCC(=O)Nc1ccc(O)c(C(=O)O)c1	PV pol inh 87.0
O=C(CN1CCN(C(=O)c2ccccc2)CC1)Nc1cccc2nsnc12	none
COC(=O)c1c(NC(=S)NCc2ccco2)sc2c1CCC2	Mtb MbtI inh 61
CCOC(=O)c1cc(C)[nH]c(=O)n1	none
O=C(/C=C/C(=O)c1ccccc1)c1ccccc1	none
S=c1[nH]nc(SCc2cccs2)s1	Mtb MbtI inh 102
NC(=O)CSc1nc2ccccc2s1	Mtb MbtI inh 82
C=CCn1c(=O)[nH]c2nc3cc(N=CN(C)C)c(C)cc3nc2c1=O	none
COc1cccc(OCC2CCCNC2)c1 (centres undefined)	none
O=C(Nc1cccc(NC(=S)NC(=O)c2cccc3c(Br)cccc23)c1)c1ccco1	none
COc1ccc(Cl)cc1NC(=O)c1cc2c(Cl)nc3ccc(C)cc3c2s1	none
O=C1COc2ccc(-c3cc(-c4ccccc4)c4c(n3)-c3ccccc3OC4)cc2N1	none (no result: Mtb MenB inh, Mtb MbtI inh)
CS(=O)(=O)N1CCN(c2ccccc2NC(=S)NC(=O)c2ccc(-c3cccc(Cl)c3)o2)CC1	none
COc1cc2cc(C)nc(C)c2cc1OC	none
O=C(Cn1ccn(-c2ccccc2)c(=O)c1=O)NCCc1ccccc1	none
Cc1ccc(C)n1-c1ccc(C(=O)NC2CCC(O)CC2)cc1 (centres undefined)	none
O=C(CSc1nc2ccccc2s1)c1ccc[nH]1	PV pol inh 58
O=C(CSc1nnc(-c2ccccc2)n1-c1ccccc1)N/N=C/c1ccc(O)c(O)c1	none
O=C1NC(=S)N(c2ccccc2)C(=O)/C1=C/C=C/c1ccco1	none
N#Cc1ccc(C(=O)OCC(=O)c2cc3ccccc3o2)cc1	none
CCOC(=O)CC(NC(=O)N1CCC(CN2CCC(C)CC2)CC1)c1ccccc1 (centres undefined)	PV pol inh 49.0 (no result: Mtb MenB inh, Mtb MbtI inh)
N#Cc1ccc(S(=O)(=O)N2CCNCC2)cc1	Mtb MenB inh 27.3
Cc1nn(-c2ccccc2)c(OC(=O)C(C)C)c1Sc1ccc(Cl)cc1	none (no result: Mtb MenB inh, Mtb MbtI inh)
CC(=NCCSCc1nc[nH]c1C)c1c(C)[nH]n(-c2nc3ccccc3s2)c1=O	none
Cc1ccc(S(=O)(=O)N=C2C=CC(=NS(=O)(=O)c3ccc(C)cc3)C=C2)cc1	Mtb MbtI inh 71.5
CN(Cc1ccccc1)C(=O)COC(=O)c1cc(=O)c2ccccc2o1	none
CN1C(=O)NC(=O)/C(=C/c2ccc(F)cc2)C1=O	none
Cc1nc2c3ccccc3nc(NNC(=O)CCC(=O)N3CCN(c4ccccc4)CC3)n2n1	PV pol inh 85.0 (no result: Mtb MenB inh, Mtb MbtI inh)
Fc1ccc(Oc2cnccn2)c(Cl)c1	none
O=C(Nc1ccc(F)cc1)C(Sc1nnc(C2CC2)o1)c1ccccc1 (centres undefined)	Mtb MbtI inh 54.9
Cc1nnc(-c2ccccn2)[nH]c1=O	none
O=C(O)NC(=O)c1ccccc1	none
CC(Oc1ccc(F)cc1)c1n[nH]c(=S)o1 (centres undefined)	none
COc1ccnc2cc(Cl)ccc12	none
O=C(CN1CC(=O)Nc2ccccc21)Nc1ccc(S(=O)(=O)N2CCCC2)cc1	none
CC1=NN(c2ccccc2)C(=O)/C1=C/c1ccc(-c2ccccc2)o1	none
CCOC(=O)Cc1csc(SCC(=O)N2c3ccccc3NC(=O)C2(C)C)n1	none
Cc1ccc(C)n1-c1ccc(C(=O)NCC(=O)O)cc1	PV pol inh 69.0
O=C(O)Cc1nc(-c2ccncc2)n[nH]1	none (no result: PV pol inh)
S=c1[nH]c2ccccc2n1C1CCCCC1	Mtb MbtI inh 98
CN1CCc2nc3sc(C(=O)Nc4ccccc4C(F)(F)F)c(N)c3cc2C1	PV pol inh 31 (no result: Mtb MenB inh, Mtb MbtI inh)
NS(=O)(=O)c1ccc(N2CCOCC2)c(C(=O)O)c1	none
Cn1c(CN)nnc1SCc1ccccc1	none
O=C1CC(Cc2ccccc2)C(=O)N1Cc1ccco1 (centres undefined)	Mtb MenB inh 35.8
CC1=C(C)C(=O)c2ccccc2C1=O	none
O=S(=O)(c1ccc(Br)cc1)N1CCNCC1	none (no result: Mtb MbtI inh)
Nc1ccc2nc(CCCO)[nH]c2c1	PV pol inh 54.0
Nc1nc(SC#CC(F)(F)F)ns1	PV pol inh 85
CCSc1nnc(-c2cccc(S(=O)(=O)N(C)C)c2)n1-c1cccc(C)c1	none
CC(Oc1ccccc1)c1nc2ccccc2n1CCOc1ccccc1 (centres undefined)	none
NC(=O)c1c(N)sc2c1CCCCC2	PV pol inh 78
O=C(O)CO/N=C/c1ccccc1	none
O=C(Nc1nc2ccc(Br)cc2s1)c1cc2ccccc2o1	none
CCCCC(CC)C(=O)Nc1nnc(C(C)C)s1 (centres undefined)	Mtb MbtI inh 70.0
Nc1nnc(SCC(O)Cn2c3c(c4ccccc42)CCCC3)s1 (centres undefined)	Mtb MenB inh 25.5 (no result: Mtb MbtI inh)
CC(C)(C)c1cc(C(F)(F)F)nc(SCCNC(=O)c2cnn3cccnc23)n1	Mtb MenB inh 34
C=CCN(CC=C)C(=O)c1ccc(SC)cc1OC	none
COc1ccc(NC(=O)CSCC(=O)O)cc1	none
O=C1CCN(C(=O)/C=C/c2ccccc2)c2ccccc21	none
Cc1cc(C(F)(F)F)nc(SCCNC(=O)c2ccccc2F)n1	none
COC(=O)C1=C(C)Nc2ccccc2S1	Mtb MbtI inh 58
COC(=O)c1ccc(C(=S)NCC(OC)OC)cc1	PV pol inh 79.0, Mtb MbtI inh 86.5
CC(=O)Nc1scc[n+]1Cc1ccccc1	none (no result: Mtb MenB inh)
COC(=O)c1ccc(C(=O)OC)cc1	none (no result: Mtb MbtI inh)
COc1ccccc1CNCc1ccccc1	none (no result: Mtb MbtI inh)
O=C(N=C=S)c1ccc(Cl)cc1	none
O=S1(=O)NC(=NCC(c2ccc(F)cc2)N2CCOCC2)c2ccccc21 (centres undefined)	none
OC(CN1CCOCC1)Cn1c2c(c3ccccc31)CCCC2 (centres undefined)	none (no result: Mtb MenB inh)
Cc1ccc(CN(C)C(=O)CN(C)S(=O)(=O)c2ccc(Cl)cc2)o1	none
Cc1cc(C)c(C#N)c(N2CCCC2)n1	none
CCCCCCCCCCCCCCCCCCc1ccc(C(=O)/C=C/C(=O)O)cc1	none
CCCCN(C)Cc1cccc(OC)c1OC	none
CSC(=S)N(c1ccccc1)c1ccccc1	none (no result: Mtb MenB inh)
Cc1nc2cc3ccccc3cc2c(=O)n1CCCNC1CCCCC1	PV pol inh 90.0 (no result: Mtb MbtI inh)
O=C(Nc1ccccc1)C1CCC1	none (no result: Mtb MenB inh)
Oc1ccc(/C=N/n2cnn(Cc3ccccc3Cl)c2=S)c(O)c1	PV pol inh 87.0
O=C(O)c1cc2ccccc2nc1Cl	PV pol inh 76
CCn1cc2nc(SCC(N)=O)n(CCc3ccccc3)c(=O)c2n1	none
NN=C(c1ccccc1)c1ccccc1	none
Oc1ccccc1C(C#Cc1ccccc1)N1CCCCC1 (centres undefined)	none (no result: Mtb MenB inh)
Cn1nc(C(=O)N(Cc2ccco2)C2CCCCC2)c2c1-c1ccccc1OC2	none
